Screening data: PubChem BioAssay, several laboratories
An excerpt weighted towards active compounds, which were near 4.5% of everything screened.
Gli-Sufu antag: Gli-Sufu pathway antagonists, primary screen, luciferase luminescence, Sufu-KO-LIGHT cells, uHTS. Sufu-KO-LIGHT fibroblasts, Gli luciferase reporter luminescence. inhibition, % at 5 µM. actives 0.74% (n = 340,000);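 active = inhibition above about 55%, limit read from the data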
aSyn 5UTR inh: MLPCN primary screen, SNCA 5' untranslated region | alpha-synuclein 5'UTR reporter, inhibitor activity | AID 1813, 2009 | inhibition, % (tested at 7.5 µM) | actives 0.82% (n = 300,000); in the data active = inhibition above about 60%;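 note: H4 neuroglioblastoma cells stably carrying SNCA 5'UTR luciferase fusion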
697 NFkB inh: inhibitors of PMA/ionomycin-induced NF-kB reporter, 697 cells, primary screen, B-cell NF-kB inhibitor project, cell-based, luminescence, uHTS. 697 B-cell NF-kB luciferase reporter, 16 h. inhibition, % at 4 µM. actives 0.33% (n = 330,000). AID 435022, 2010; in the data active = inhibition above about 35%
Mdm2-MdmX inh: inhibitors of human Mdm2-MdmX association, primary screen, cell-based, luminescence, split luciferase, SaOS-2, uHTS; SaOS-2 split-luciferase Mdm2/MdmX complementation; inhibition, % at 8 µM; actives 3% (n = 330,000); AID 485346, 2010;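 active = inhibition of at least 50% at 8 µM in the primary screen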
Target sequence (O15151 whole entry, looked up): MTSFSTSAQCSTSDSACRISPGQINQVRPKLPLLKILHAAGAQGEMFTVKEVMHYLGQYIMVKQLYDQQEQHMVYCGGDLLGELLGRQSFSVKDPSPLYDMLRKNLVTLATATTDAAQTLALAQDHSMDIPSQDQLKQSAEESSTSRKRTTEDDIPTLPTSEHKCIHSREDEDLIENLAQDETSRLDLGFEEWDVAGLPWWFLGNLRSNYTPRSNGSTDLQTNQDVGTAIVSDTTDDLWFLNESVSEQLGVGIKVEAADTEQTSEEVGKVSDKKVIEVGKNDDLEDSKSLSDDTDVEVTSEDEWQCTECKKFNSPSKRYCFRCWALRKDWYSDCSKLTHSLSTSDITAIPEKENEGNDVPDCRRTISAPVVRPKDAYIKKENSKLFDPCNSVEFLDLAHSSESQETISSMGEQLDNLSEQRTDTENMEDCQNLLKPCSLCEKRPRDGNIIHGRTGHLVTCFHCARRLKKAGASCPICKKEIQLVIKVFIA
Target sequence (Q00987 whole entry, looked up): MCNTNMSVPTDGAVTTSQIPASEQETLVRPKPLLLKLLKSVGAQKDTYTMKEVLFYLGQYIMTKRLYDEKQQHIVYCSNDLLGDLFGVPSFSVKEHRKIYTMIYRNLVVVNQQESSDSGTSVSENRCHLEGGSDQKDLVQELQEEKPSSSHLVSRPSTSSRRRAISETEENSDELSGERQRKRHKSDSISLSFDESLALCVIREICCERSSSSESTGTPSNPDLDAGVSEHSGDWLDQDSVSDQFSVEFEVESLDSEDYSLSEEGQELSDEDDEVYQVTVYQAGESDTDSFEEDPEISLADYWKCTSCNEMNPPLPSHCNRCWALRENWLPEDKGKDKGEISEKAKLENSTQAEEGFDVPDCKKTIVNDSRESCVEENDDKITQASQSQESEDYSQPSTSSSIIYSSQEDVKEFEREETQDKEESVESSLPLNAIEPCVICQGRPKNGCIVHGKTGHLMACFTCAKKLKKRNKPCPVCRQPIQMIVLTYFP
Jurkat NFkB inh: inhibitors of induced NF-kB luciferase reporter, primary screen, TCR NF-kB activation inhibitor project, cell-based, luminescence, uHTS; Jurkat, PMA/ionomycin-induced NF-kB luciferase reporter; inhibition, % at 4 µM; actives 0.53% (n = 330,000); in the data active = inhibition above about 50%
CSC inhib: cancer stem cell viability inhibitors, primary screen, luminescence; cancer stem cell-like cells viability; inhibition, % at 7.5 µM; actives 1.1% (n = 300,000); in the data active = inhibition above about 75%; tested in HMLE shEcad cells
Mdm2-MdmX conf: Mdm2-MdmX complex disruptors, retested hits, confirmation, luminescence, single concentration; shares compounds with Mdm2-MdmX inh; Mdm2-MdmX binding, luminescent assay; inhibition, % at 8 µM; actives 55% (n = 10,000); AID 489028, 2010; in the data active = inhibition above about 40%
Full FLuc ctr: full-length luciferase signal inhibition, confirmation, counter-screen for Mdm2/MdmX interaction inhibitor project, cell-based, single concentration, SaOS-2; SaOS-2 full-length luciferase counterscreen, luminescence; shares compounds with Mdm2-MdmX inh; AID 504607, 2011; actives 77% (n = 6,200); inhibition, % at 8 µM;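 active = mean inhibition at 8 µM reaching about 37%, which flags the compound as non-specific, limit read from the data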;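 note: p53-null SaOS-2 cells with luciferase driven by a doxycycline-inducible promoter; compound on cells about two nights before reading with doxycycline added after day one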
Large screens that a line does not name were inactive (follow-up assays come after a bar, where shown).

CCOC(=O)C1=C(C)NC(C)=C(C(=O)OCC)C1c1ccccc1/C=C/C(=O)OC(C)(C)C	Mdm2-MdmX inh 72, CSC inhib 99 (no result: Gli-Sufu antag) | Mdm2-MdmX conf inactive
CCCN(CCC)CCCNC(=S)Nc1ccc2nc(N3CCN(CC)CC3)cc(C)c2c1	Mdm2-MdmX inh 52.9 | Mdm2-MdmX conf inactive
CC1=C(C(=O)OC(C)C)C(c2coc3ccccc3c2=O)C2=C(CCCC2=O)N1 (stereo not drawn)	none (no result: aSyn 5UTR inh)
Cc1cc(/C=C\c2ccc3cc(N(C)C)ccc3[n+]2C)c(C)n1-c1ccccc1	Gli-Sufu antag 93.7, Mdm2-MdmX inh 100.4, CSC inhib 87.5 (no result: aSyn 5UTR inh) | Mdm2-MdmX conf 92.3 | Full FLuc ctr inactive
CCN(CC)Cc1c(O)ccc2c1O/C(=C\C=C\c1ccccc1)C2=O	Mdm2-MdmX inh 98, CSC inhib 109 | Mdm2-MdmX conf 71 | Full FLuc ctr inactive
O=C(CCN1C(=O)/C(=C\c2ccccc2)SC1=S)N1CCCCC1	Mdm2-MdmX inh 56.5 | Mdm2-MdmX conf 72.2 | Full FLuc ctr 61.5
CCC(=O)N1CCN(c2ccc(NC(=O)c3cc4ccccc4o3)cc2Cl)CC1	Mdm2-MdmX inh 82 | Mdm2-MdmX conf inactive
CCOC(=O)C(=O)Nc1ccccc1C(=O)NCc1ccccc1	none
Nc1ncnc2c1c(-c1ccc(Oc3ccccc3)cc1)cn2C1CCCC1	Mdm2-MdmX inh 84.7, CSC inhib 120.9 (no result: aSyn 5UTR inh) | Mdm2-MdmX conf 52.6 | Full FLuc ctr 41.8
COc1cccc(C2C3=C(N=c4s/c(=C\c5cccc(O)c5)c(=O)n42)c2ccccc2CC3)c1OC (stereo not drawn)	Mdm2-MdmX inh 67.7, CSC inhib 90.9 | Mdm2-MdmX conf inactive
O=C(c1ccc(Cl)nc1)c1cccs1	none
Cc1cc(C(=O)CCl)c(C)n1CCc1ccccc1	Mdm2-MdmX inh 74.5 | Mdm2-MdmX conf 43.0 | Full FLuc ctr 71.4
CCN(CC)c1ccc(NC(=O)c2ccccc2Br)cc1S(=O)(=O)Nc1ccccc1OC	none
O=C(CCCN1C(=O)/C(=C/c2cccc(Br)c2)SC1=S)Nc1ccccn1	Mdm2-MdmX inh 69.0 | Mdm2-MdmX conf 84.4 | Full FLuc ctr inactive
Cc1ncc(CO)c(CNc2ccc(Oc3ccccc3)cc2)c1O	none
COc1ccc(CCn2c(N3CCN(C)CC3)nc3c2c(=O)[nH]c(=O)n3C)cc1	none
CN(C(=O)CSC(=O)c1ccccc1)c1ccccc1	none
O=C(c1cc(-c2ccc(Br)cc2)nc2ccccc12)N1CCN(c2ccccc2O)CC1	Mdm2-MdmX inh 56 (no result: CSC inhib) | Mdm2-MdmX conf inactive
Cc1ccc(-c2cc(C(=O)N3CCN(c4ccccc4O)CC3)c3ccccc3n2)o1	none
CCN(CC)C(=O)[C@H]1C[C@H](CC(=O)NC/C=C(\C)CCC=C(C)C)C(=O)N2CCc3c([nH]c4cc(CCC(=O)N(C)C)ccc34)[C@]12C	Mdm2-MdmX inh 68 (no result: aSyn 5UTR inh, Jurkat NFkB inh, CSC inhib) | Mdm2-MdmX conf inactive
Cc1cccc(NC(=O)c2ccc(COc3cccc4ccccc34)o2)n1	none (no result: CSC inhib)
CCCCCCCC[n+]1cccc2c3ccccc3ccc21	Gli-Sufu antag 90.5, Mdm2-MdmX inh 86.4 | Mdm2-MdmX conf 83.8 | Full FLuc ctr inactive
C/C(N)=C(/C#N)C(=O)COC(=O)c1ccccc1Oc1ccccc1	none (no result: CSC inhib)
CC(C)c1nc(SCC(=O)Nc2nc3c(s2)CCCC3)c2ccccc2n1	Mdm2-MdmX inh 85 | Mdm2-MdmX conf 64 | Full FLuc ctr 45
COc1ccc(N2CCN(C(=O)c3ccc4c(c3)[nH]c(=S)n3c5ccccc5nc43)CC2)cc1	none (no result: Gli-Sufu antag)
CN(C)S(=O)(=O)c1cccc(-c2nnc(SCC(=O)NCCCCCC(=O)O)n2-c2ccc(F)cc2)c1	none
O=C(c1cc(-c2ccncc2)nc2ccc(Br)cc12)N1CCN(c2ccccn2)CC1	none
Oc1c(C(Nc2ccccn2)c2cccnc2)cc(Cl)c2cccnc12 (stereo not drawn)	none
Cc1nc2ccc(C(=O)N3CCCC(CO)(Cc4ccc(F)cc4F)C3)cc2nc1C (stereo not drawn)	none
N#Cc1c(N)nc2c(c1-c1ccccc1)CCCC2	none
CCCOc1ccc(C(=O)NNC(=O)c2cccc(S(=O)(=O)N3CCN(C(C)=O)CC3)c2)cc1OC	none
COc1ccc(OC)c(CN2CCCCCC2)c1	none
CCN(CC)c1ccc(S(=O)(=O)N2CCOCC2)cc1NC(=O)CSC(=S)N1CCCC1	none
CC(C)Oc1ccc(C(=O)Nc2nc3ccccc3[nH]2)cc1	aSyn 5UTR inh 81.5, Mdm2-MdmX inh 69.5 | Mdm2-MdmX conf 66.8 | Full FLuc ctr 46.3
CS(=O)(=O)N(CC(=O)Nc1ccc(CC#N)cc1)c1ccc(C23CC4CC(CC(C4)C2)C3)cc1	Mdm2-MdmX inh 63.6 | Mdm2-MdmX conf inactive
CC(C)(C)n1nc(-c2ccc(Cl)cc2)c2c(N)ncnc21	aSyn 5UTR inh 105, Mdm2-MdmX inh 81 | Mdm2-MdmX conf 63 | Full FLuc ctr 38
COc1ccc(-c2noc(CNS(=O)(=O)c3ccc(NC(C)=O)cc3)n2)cc1	none
Cc1ccc(CC(=O)NNC(=O)c2ccncc2)cc1C	none
COc1ccc(-n2c(C)c(C(C)=O)c3cc(O)ccc32)cc1	Mdm2-MdmX inh 93 (no result: CSC inhib) | Mdm2-MdmX conf 83 | Full FLuc ctr 54
Cc1ccc(S(=O)(=O)N2CCN(C(=O)CSC3CCCC3)CC2)c(C)c1	Mdm2-MdmX inh 55 | Mdm2-MdmX conf inactive
CC(C)[C@H](NC(=O)c1ccc(C(C)(C)C)cc1)C(=O)N1CCN(Cc2ccc3c(c2)OCO3)CC1	Mdm2-MdmX inh 52 (no result: aSyn 5UTR inh, CSC inhib) | Mdm2-MdmX conf inactive | Full FLuc ctr 55
Cc1cc(C(=O)CSc2nnnn2C)c(C)n1CCc1ccc(Cl)cc1	Mdm2-MdmX inh 55.4 | Mdm2-MdmX conf inactive
COc1ccc(NC(=O)c2cc(CN3C(=O)c4ccccc4C3=O)ccc2OC)cn1	Mdm2-MdmX inh 53 | Mdm2-MdmX conf inactive
COc1ccc(-c2cc(-c3c(O)c(OC)c4occc4c3OC)[nH]n2)cc1OC	Mdm2-MdmX inh 60.2 | Mdm2-MdmX conf inactive | Full FLuc ctr 93.3
N#CCC(=O)N/N=C/c1cn(Cc2ccccc2C#N)c2ccccc12	none
Cc1cccc(NC(=O)c2cc(-c3cc(C)ccc3O)n[nH]2)c1	none
C#CCN1C=CC(=O)[C@@H](OC(=O)Nc2ccc(C)cc2)[C@H]1c1ccccc1Br	none (no result: aSyn 5UTR inh, 697 NFkB inh, Mdm2-MdmX inh, Jurkat NFkB inh, CSC inhib)
COc1ccc(C2c3c(ncn(Cc4ccco4)c3=N)Oc3ccc4ccccc4c32)cc1 (stereo not drawn)	Mdm2-MdmX inh 87.7, CSC inhib 93.9 | Mdm2-MdmX conf 53.2 | Full FLuc ctr 88.5
O=C(NC(=O)c1ccc(Cl)cc1)Nc1ccc(-c2cnco2)cc1	none (no result: Gli-Sufu antag)
Clc1cccc(Nc2nc(-c3ccncc3)nc3ccccc23)c1	Mdm2-MdmX inh 93 | Mdm2-MdmX conf 45 | Full FLuc ctr inactive
